# Screens from PubChem.
# In the library only some 17% were active in any assay of this set; here they are far more common.
# TDP1 block: qHTS Assay for Inhibitors of Tyrosyl-DNA Phosphodiesterase (TDP1); Tyrosyl-DNA phosphodiesterase 1 (Homo sapiens), Q9NUW8; recombinant TDP1, AlphaScreen DNA substrate cleavage; Potency, µM (doses to about 130 µM), for inactives: at the top dose activity change, negative = inhibition, usual class: inhibitors; 350,000 tested, 0.28% active; further: on the % scale 0 is the no-effect control and ±100 the full control effect; nearly all actives have a fitted effect of over 40% in size
#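 Here, a 5' biotin and 3' phosphotyrosine-FITC DNA oligonucleotide reports Tdp1 activity: intact substrate bridges AlphaScreen beads, while cleavage leaves a 3' phosphate and drops signal. All incubations at room temperature.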
# ClpP mod: qHTS Assay for Activators of ClpP; Potency, µM (doses to about 57.5 µM), for inactives: at the highest dose activity change, negative = active; purified B. subtilis ClpP, FRET peptide cleavage, 20 min; ATP-dependent Clp protease proteolytic subunit (Bacillus subtilis (strain 168)), P80244; AID 651965, 2013; 340,000 tested, 1.9% active; active means well fitted falling curve with a large enough effect; inconclusive means small, poorly fitted or top-dose-only effect; inactive means no such curve, though single readings can be large or run the other way; further: the source files actives as falling curves though it sought activators and does not explain the sign; nearly all actives have a fitted effect of over 65% in size
# Target sequence (P80244 whole entry, looked up): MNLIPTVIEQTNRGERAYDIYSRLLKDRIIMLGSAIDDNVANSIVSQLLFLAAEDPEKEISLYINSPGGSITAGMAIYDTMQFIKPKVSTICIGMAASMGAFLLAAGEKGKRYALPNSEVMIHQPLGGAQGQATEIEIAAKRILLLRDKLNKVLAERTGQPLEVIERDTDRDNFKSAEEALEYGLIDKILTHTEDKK
#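 ClpP 10 microg/mL final, pH 8 Tris/KCl buffer with BSA, glycerol, Tween-20; compound pinned in; FRET-FV substrate; RT 20 min; Ex320/Em430; ΔFRET vs ADEP 5.8 microM, DMSO, no enzyme.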
# TDP1 cell noCPT: qHTS for Inhibitors of human tyrosyl-DNA phosphodiesterase 1 (TDP1): qHTS in cells in absence of CPT | DT40 Tdp1-/- hTDP1 cells, no CPT, ATP luminescence, 48 h | 420,000 tested, 15% active | Potency, µM (titrated, usually from 46.2 µM), inactives show top-dose activity change, negative = growth inhibition, hits mostly inhibitors | AID 686978, 2013; further: on the % scale 0 is the no-effect control and ±100 the full control effect; nearly all actives have a fitted effect of over 55% in size
#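 Stably hTDP1-transfected Tdp1-null chicken DT40 cells were treated with library compounds minus camptothecin and grown for at least 48 hr at 37 °C, after which cellular ATP was quantified by luminescence.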
# TDP1 cell CPT: qHTS for Inhibitors of human tyrosyl-DNA phosphodiesterase 1 (TDP1): qHTS in cells in presence of CPT. chicken DT40 Tdp1-/-;hTDP1 cells + 20 nM CPT, ATP luminescence, 48 h. Potency, µM (series often up to 46.2 µM), for the others: at the top dose activity change, negative = growth inhibition, most hits filed as inhibitors. 420,000 tested, 12% active. AID 686979, 2013; further: on the % scale 0 is the no-effect control and ±100 the full control effect; nearly all actives have a fitted effect of over 55% in size
#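 Cell growth measured by CellTiter-Glo luminescence after a minimum 48 h, 37 C compound exposure with 20 nM CPT in Tdp1-knockout DT40 cells stably expressing hTDP1, seeded 400/well; qHTS titration format.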
# Starred values were filed as active, the others as inactive; ? = inconclusive; . = no result given. Unless noted, the call rests on the fitted dose curve; in most records, active means well fitted curve in the direction sought with a large enough effect; inconclusive means small, poorly fitted or top-dose-only effect, or another doubt; inactive means no such curve, though single readings can be large; an effect the other way counts as inactive or inconclusive. Potency means the concentration at half of the fitted maximal effect.
SMILES,TDP1 block,ClpP mod,TDP1 cell noCPT,TDP1 cell CPT
C=C1C(=O)O[C@H]2[C@H]1[C@H](OC(=O)/C(C)=C\C)C[C@]1(CO1)[C@@H]1[C@H](OC(C)=O)C=C(C)[C@]21O,.,-2.2%,13µM*,11.6µM*
O=C1C(c2ccccc2)C(c2ccccc2)NC(c2ccccc2)C1c1ccccc1 (centres undefined),-2.9%,0.4%,23.1µM*,?
COc1ccccc1-c1noc(-c2ccc(NC(C)C)c([N+](=O)[O-])c2)n1,8.6%,1.1%,?,?
Cc1ccc(NC(=O)CCC(=O)c2cccs2)c(O)c1,.,-1.6%,-27.7%,-16.7%
COc1ccc(CN(C(=O)Cc2c[nH]c3ccccc23)C(C(=O)NC2CCCCC2)c2ccc(C)o2)cc1 (centres undefined),5.3%,-1.9%,18.4µM*,?
O=C(COc1ccc(Cl)cc1)Nc1ccc(O)c(-c2nc3ccccc3s2)c1,6.6%,-8.5%,?,?
COc1ccc(N2C(=O)CSC23C(=O)N2CCCc4cccc3c42)cc1 (centres undefined),5.3%,1.3%,-3.0%,-29.8%
COC(=O)c1ccc2nc(-c3cccc(Br)c3)c(Cc3cccc(F)c3)n2c1,.,-20.0%,?,?
CCOc1ccc(CNS(=O)(=O)c2ccc(-c3cc(C(F)(F)F)on3)s2)cc1,2.6%,0.0%,-30.0%,?
COc1cc2c(cc1OC)C(CC(=O)O)N(C(=O)Nc1cc(OC)c(OC)c(OC)c1)CC2 (centres undefined),-3.8%,1.1%,?,3.66µM*
CS(=O)(=O)c1ccc(C(=O)OCC(=O)N2CCCc3ccccc32)cc1,1.5%,-0.1%,3.2%,0.1%
COc1ccc(-c2cccc(C3CC=CC4C3C(=O)N(Cc3ccccc3)C4c3cc(C)ccc3F)c2)cc1 (centres undefined),-1.2%,.,.,.
O=S(=O)(c1ccccc1)[C@@]1(c2ccc(Br)cc2)C[C@@H]2ON=C(c3ccccc3)[C@@H]2C1,0.4%,-0.8%,11.6µM*,?
O=C(COc1ccc(Cl)cc1)NCCc1csc(-c2ccc(C(F)(F)F)cc2)n1,-1.1%,60.6%,23.1µM*,?
COCCNC(=O)C1=C(N)C(C(=O)Nc2ccc(C)c(S(=O)(=O)N3CCCCC3)c2)SC1=Nc1ccc(C)cc1C (centres undefined),10.7%,-6.6%,18.4µM*,18.4µM*
O=C(O)CSc1ncnc2nc[nH]c12,-1.1%,-1.3%,-9.5%,-6.7%
Cc1ccc(C(=O)c2cn(Cc3ccccc3)c3c(F)cc(F)cc3c2=O)cc1,4.6%,-2.9%,?,?
Cc1ccc(Nc2nc3ccccc3s2)c(C)c1,2.7%,-0.1%,?,?
CCOc1cccc2sc(N3CCN(C(=O)c4ccco4)CC3)nc12,2.6%,-0.7%,16.4µM*,14.6µM*
CC(=O)c1ccc(N2CCN(C(=O)c3c(-c4ccccc4Cl)noc3C)CC2)cc1,3.1%,-2.3%,?,?
COc1cc(Cl)c(C)cc1NC(=O)CC(c1ccc(F)cc1)N1Cc2ccccc2C1=O (centres undefined),5.6%,0.1%,18.4µM*,23.1µM*
CC1(C(=O)Nc2ccc(Cl)c(C(F)(F)F)c2)Cc2c(-c3ccc4c(c3)OCO4)ccnc2O1 (centres undefined),.,5.5%,?,?
Cc1cc(F)ccc1-c1cc(C(=O)NCC2CCCCC2)[nH]n1,.,-21.5%,?,20.6µM*
CC(C)Cn1c(SCC(=O)NC(=O)NC2CCCC2)nc2ccccc21,0.0%,-0.2%,16.4µM*,25.9µM*
COC(=O)C1(Cc2ccccc2)NC(c2ccc(F)cc2)C2C(=O)N(C)C(=O)C21 (centres undefined),-1.7%,1.0%,?,-15.1%
Cc1cccc(C)c1NC(=O)CSc1ncc2c(n1)-c1ccc(Cl)cc1N(Cc1ccccc1)S2(=O)=O,-2.6%,4.3%,16.4µM*,?
O=C(NCCCN1CCCC1=O)c1c(O)nc2sccn2c1=O,0.6%,-9.4%,-0.3%,3.8%
